High-throughput results as filed in PubChem BioAssay.
ATXN2 expr inh: reduces ATXN2 reporter expression in HEK-293 cells; HEK-293 ATXN2-luciferase reporter, luminescence, 24 h; Potency, µM (titrated, usually from 57 µM), actives largely listed as inhibitors; 360,000 tested, 0.72% active; AID 1745845; note: nearly all actives have a fitted effect of over 55% in size
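ATXN2-luciferase reporter cells (luciferase flanked by upstream and downstream ATXN2 gene portions) were treated 24 h at 37 °C with compounds at up to 57 uM. SteadyGlo luminescence gave expression; GF-AFC fluorescence gave viability.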
HepG2 tox: counter-screen for TGF-b inhibitors: cytotoxicity in HepG2 cells | HepG2 CAGA-GFP viability, ATP luminescence, 18 h | Potency, µM (titrated, usually from 46.1 µM), usual class: cytotoxic | 410,000 tested, 0.76% active | AID 588856
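HepG2 CAGA-GFP cells (1000/well, DMEM with 1% FBS) received compound, then TGF-beta at 500 pg/mL final, and were incubated 18 hours at 37 degrees C. Viability was read by CellTiter-Glo luminescence. Media-only wells were set as complete cell-killing and DMSO as no toxicity.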
TGFb inhibitor: inhibitors of TGF-b signaling; HepG2 CAGA-GFP TGF-b/SMAD3 reporter, GFP fluorescence, 18 h; TGF-beta stimulated, 500 pg/mL final; 410,000 tested, 1.2% active; Potency, µM (titrated, usually from 46.1 µM), actives largely listed as inhibitors; note: nearly all actives have a fitted effect of over 65% in size
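TGF-beta reporter screen: HEPG2 CAGA-GFP, 1% FBS, 500 pg/mL TGF-beta final, 18 h; per-cell GFP summed per well; curves fitted and categorized by class.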
S2 tox: viability counter-screen for ATXN expression inhibitors | S2 cells (HEK-293 line with an ATXN2-luciferase reporter) viability, CellTiter-Fluor protease fluorescence, 24 h | Potency, µM (top dose mostly 56.7 µM), most hits filed as cytotoxic | 400,000 tested, 0.49% active | AID 651635; note: nearly all actives have a fitted effect of over 40% in size
TDP1 cell CPT: growth inhibition of DT40 Tdp1-/-;hTDP1 cells with camptothecin (screen for TDP1 inhibitors); chicken DT40 Tdp1-/-;hTDP1 cells + 20 nM CPT, ATP luminescence, 48 h; Potency, µM (titrated, usually from 46.2 µM), actives largely listed as inhibitors; 420,000 tested, 12% active; AID 686979; note: nearly all actives have a fitted effect of over 55% in size
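Cell growth measured by CellTiter-Glo luminescence after a minimum 48 h, 37 C compound exposure with 20 nM CPT in Tdp1-knockout DT40 cells stably expressing hTDP1, seeded 400/well; qHTS titration format.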
DT40 TDP1 no CPT: qHTS for Inhibitors of human tyrosyl-DNA phosphodiesterase 1 (TDP1): qHTS in cells in absence of CPT; DT40 Tdp1-/- hTDP1 cells, no CPT, ATP luminescence, 48 h; Potency, µM (highest dose often 46.2 µM), usual class: inhibitors; 420,000 tested, 15% active; AID 686978, 2013; note: nearly all actives have a fitted effect of over 55% in size
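Compound effects on proliferation are scored in DT40 Tdp1-/-;hTDP1 cells in the absence of CPT. ATP levels (CellTiter-Glo luminescence) are recorded after a ≥48 hr, 37 °C incubation.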
Large screens that a line does not name were inactive. Sampled rows, rich in hits. Any-hit rate of the full collection: about 17%. Calls come from the whole dose curve; as a rule, active = well fitted curve in the direction sought with a large enough effect; inconclusive = small, poorly fitted or top-dose-only effect, or another doubt; inactive = no such curve, though single readings can be large; an effect the other way counts as inactive or inconclusive.

CCOc1ccccc1C(=O)Nc1ccc(S(=O)(=O)N2CCN(C)CC2)cc1	TDP1 cell CPT inconclusive
COc1cc(Cl)ccc1NC(=O)COc1ccccc1C(=O)N1CCN(c2ccc(O)cc2)CC1	TDP1 cell CPT 23µM, DT40 TDP1 no CPT 23µM
Cc1ccc(-c2nc(CSc3nc4ccccc4c(=O)n3CCO)cs2)cc1	TDP1 cell CPT inconclusive, DT40 TDP1 no CPT 16µM
C=C(C)[C@@H]1CC=C(CN2CCC(CCOC)(C(=O)OCC)CC2)CC1	TDP1 cell CPT inconclusive, DT40 TDP1 no CPT inconclusive
COc1cc(/C=N/NC(=O)c2ccc3nc[nH]c3c2)cc(OC)c1OC	S2 tox inconclusive
O=C(O)CCCc1ccc2ccc3cccc4ccc1c2c34	none
Cc1ccc([C@H]2C[C@@H](n3cc(COC(=O)c4ccccc4)nn3)[C@H](O)CN2Cc2cccs2)cc1	TDP1 cell CPT inconclusive, DT40 TDP1 no CPT 21µM
C=C(C)C1CC=C(C)/C(=N/NC(=O)C2CC2c2ccccc2)C1 (stereo unspecified)	DT40 TDP1 no CPT inconclusive (no result: ATXN2 expr inh)
Clc1cccc(-n2ncc3c(NCCCn4ccnc4)ncnc32)c1	TDP1 cell CPT 21µM, DT40 TDP1 no CPT inconclusive
Cc1nnc(SCc2nnc(-c3cccs3)o2)n1Cc1ccccc1	none
COc1ccc(Cl)cc1NC(=O)c1nnn(CC(=O)Nc2ccc3c(c2)OCO3)c1N	none (no result: ATXN2 expr inh)
CN(C(=O)Nc1ccccc1)C1CCS(=O)(=O)C1 (stereo unspecified)	S2 tox inconclusive
Cc1nn(C(C)C(=O)NC2CCC(C)CC2)c(=O)c2cc3sccc3n12 (stereo unspecified)	TDP1 cell CPT 15µM, DT40 TDP1 no CPT inconclusive (no result: ATXN2 expr inh, S2 tox)
COCCNc1nc(NCc2ccccc2OC)c2cnn(C)c2n1	TDP1 cell CPT inconclusive, DT40 TDP1 no CPT inconclusive
CC1(C)CC(=O)C=C(c2ccc(F)cc2OCc2ccccc2)C1	TGFb inhibitor inconclusive, TDP1 cell CPT inconclusive, DT40 TDP1 no CPT inconclusive
Fc1ccc(-n2cc(-c3ccccc3)c3c(N4CCOCC4)ncnc32)cc1	TDP1 cell CPT 20.6µM, DT40 TDP1 no CPT 20.6µM
O=C(Nc1ccc(Oc2cccc(C(F)(F)F)c2)nc1)c1cccs1	ATXN2 expr inh inconclusive, TGFb inhibitor inconclusive, TDP1 cell CPT 21µM, DT40 TDP1 no CPT 16µM
O=C(NC1CCCCC1)NC1CCCCC1	none (no result: ATXN2 expr inh, HepG2 tox, TGFb inhibitor, S2 tox)
COc1cc(/C=N/NC(=S)NC2CC3CC2C2C=CCC32)ccc1O (stereo unspecified)	TGFb inhibitor inconclusive, S2 tox inconclusive, TDP1 cell CPT inconclusive, DT40 TDP1 no CPT 15µM
Cc1ccc(Cn2c(=N)c(C(=O)NC3CCCCC3)cc3c(=O)n4ccccc4nc32)cc1	TDP1 cell CPT 5.8µM, DT40 TDP1 no CPT 6.5µM
CCOC(=O)c1cnc2c(F)ccc(F)c2c1Sc1ccccc1	DT40 TDP1 no CPT inconclusive
CC(C)=NOc1nc(N(C)C)nc(N2CCOCC2)n1	TGFb inhibitor inconclusive, TDP1 cell CPT inconclusive, DT40 TDP1 no CPT inconclusive
Cc1ccc([C@H]2C[C@H](n3cc(COC(=O)c4ccccc4)nn3)[C@@H](O)CN2Cc2cccs2)cc1	DT40 TDP1 no CPT inconclusive
CN(CC(=O)Nc1ccccc1C(F)(F)F)C(=O)CSCc1ccc(Cl)c(Cl)c1	TDP1 cell CPT inconclusive, DT40 TDP1 no CPT inconclusive
CCCCN(C)C(=O)c1ccc2c(c1)N(Cc1cccc(Cl)c1)C(=O)c1ccccc1S2=O (stereo unspecified)	TDP1 cell CPT 8.2µM, DT40 TDP1 no CPT 14.6µM (no result: ATXN2 expr inh, S2 tox)
COc1ccc(NC(=O)Cn2cnc3ccc(S(=O)(=O)N4CCC(C)CC4)cc3c2=O)cc1Cl	TDP1 cell CPT 7.3µM, DT40 TDP1 no CPT 4.1µM
C#CCNC(=O)C1=C[C@@H](C2CC2)C[C@@H](OCc2ccc(CO)cc2)O1	none
C=CCn1c(=N)n(CC(=O)c2cccc([N+](=O)[O-])c2)c2ccccc21	S2 tox inconclusive, TDP1 cell CPT inconclusive, DT40 TDP1 no CPT inconclusive
COc1ccc(NC(=O)CCC(=O)c2ccc(Cl)cc2)cn1	none
CN1CC=C2C(C#N)=C(N)C(C#N)(C#N)[C@H](c3cccs3)[C@H]2C1	TDP1 cell CPT inconclusive, DT40 TDP1 no CPT 15µM
Cc1cc2ncn(-c3ncnc4scc(-c5ccccc5)c34)c2cc1C	TDP1 cell CPT inconclusive, DT40 TDP1 no CPT 18µM
Cc1csc2nc(-c3ccc(NS(=O)(=O)c4cc(F)ccc4F)cc3)cn12	none
Nn1c(SCC(=O)Nc2ccc(N3CCOCC3)cc2)nnc1-c1cccc(F)c1	none
COc1ccc(N2CCN(C(=O)CCCC(=O)c3ccccc3)CC2)cc1	TDP1 cell CPT 21µM, DT40 TDP1 no CPT inconclusive
CCOc1cc(-n2cnnn2)c(OCC)cc1NC(=O)c1cnccn1	none
CC(C)(C)c1nnc(NS(=O)(=O)c2cc(Cl)ccc2Cl)s1	none
COc1ccc(CCN2C(=S)N(C)C(=O)C2CC(=O)Nc2ccc(OC)cc2)cc1 (stereo unspecified)	TDP1 cell CPT 11.6µM, DT40 TDP1 no CPT inconclusive
COc1nc(NCCO)nc(Nc2ccccc2F)n1	S2 tox inconclusive
O=C(NCc1ccc(F)cc1)c1cc(-c2ccc(Cl)cc2)n[nH]1	TGFb inhibitor inconclusive, TDP1 cell CPT 7.3µM, DT40 TDP1 no CPT 8.2µM (no result: ATXN2 expr inh, S2 tox)
CCOc1ccc(-c2cc(C(=O)NCC3CCCO3)c3ccccc3n2)cc1 (stereo unspecified)	S2 tox inconclusive, TDP1 cell CPT 16µM, DT40 TDP1 no CPT 15µM
